# Assay results taken from the supplement of paper PMC12669032.
# Unmarked numbers belong to inactive results.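 Rule for the calls: active = AUC reduced over 20% with Padj below 0.05 in at least 2 of 3 replicates; inactive = otherwise.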
# Legend:
# Experiment in all cases: growth AUC relative to DMSO control (median of replicates) (fraction); higher = more growth (less inhibition), active = hit call of the paper
# Details in all cases: 20 µM; 24 h
# Coprococcus comes = test system: Coprococcus comes
# Method in brief: (§1)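 Starting at OD600 0.05, gut bacterial monocultures in mGAM were grown anaerobically at 37 °C with 20 µM compound (1% DMSO) under pierced gas-permeable seals. OD600 was read every hour for 24 h, and the lowest OD of each curve was set to 0. Area under the growth curve was normalised to the plate median of solvent-only wells, or to row and column medians on the industrial chemical plate, and the median of three biological replicates grown on separate days is given.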
# Escherichia coli ED1a = test system: Escherichia coli ED1a
# Method in brief: as §1
# Escherichia coli IAI1 = test system: Escherichia coli IAI1
# Method in brief: as §1
# Eubacterium rectale = test system: Eubacterium rectale
# Method in brief: as §1
# [1] = test system: Fusobacterium nucleatum subsp. animalis
# Method in brief: as §1
# Lactobacillus gasseri = test system: Lactobacillus gasseri
# Method in brief: as §1
# Lactobacillus paracasei = test system: Lactobacillus paracasei
# Method in brief: as §1
# Odoribacter splanchnicus = test system: Odoribacter splanchnicus
# Method in brief: as §1
# [2] = test system: Parabacteroides distasonis
# Method in brief: as §1
# Parabacteroides merdae = test system: Parabacteroides merdae
# Method in brief: as §1
# Roseburia intestinalis = test system: Roseburia intestinalis
# Method in brief: as §1
# Streptococcus salivarius = test system: Streptococcus salivarius
# Method in brief: as §1
Compound,growth AUC (Coprococcus comes),growth AUC (Escherichia coli ED1a),growth AUC (Escherichia coli IAI1),growth AUC (Eubacterium rectale),growth AUC [1],growth AUC (Lactobacillus gasseri),growth AUC (Lactobacillus paracasei),growth AUC (Odoribacter splanchnicus),growth AUC [2],growth AUC (Parabacteroides merdae),growth AUC (Roseburia intestinalis),growth AUC (Streptococcus salivarius)
CCSC(=O)N1CCCCCC1,1.02,0.991,0.993,0.977,1.06,1.06,0.954,0.947,0.997,1,1,1.01
CN(C)C(CSC(N)=O)CSC(N)=O.Cl,1.09,1.03,1.04,1.54,1.15,0.978,1.08,0.982,1.04,1.04,1.07,1
CN/C(=N\[N+](=O)[O-])NCc1cnc(Cl)s1,1.01,1.02,1,1.07,1.09,0.959,1,1.02,0.965,0.975,1.05,1
CC(Oc1ccc(Oc2nc3ccc(Cl)cc3o2)cc1)C(=O)O (racemic),1.05,1.02,0.997,1.03,1.12,1.04,1.07,0.923,1.04,0.97,1.12,0.999
CCCN(CCC)c1c([N+](=O)[O-])cc(C(C)C)cc1[N+](=O)[O-],1.06,1.02,0.996,1.02,1,0.941,1.09,0.989,0.932,0.984,1.01,0.99
c1coc(-c2nc3ccccc3[nH]2)c1,1.02,1.01,0.986,1.09,0.985,0.949,0.997,0.879,0.977,0.961,1.04,0.984
CN(C)c1nc(=O)n(C2CCCCC2)c(=O)n1C,1.03,0.994,0.984,0.978,1.11,1.01,0.943,1.02,1.03,1.01,1.02,1.01
O=C(Nc1ccccc1)Nc1ccnc(Cl)c1,1.03,0.942,0.788 (active),0.803,1.1,0.858,0.971,0.912,0.677 (active),0.888,0.896,0.844
O=S(=O)(c1ccc(O)cc1)c1ccc(O)cc1,0.974,1.05,1.02,0.972,0.977,0.963,0.953,0.914,0.878,0.974,1,1.04
CCOP(=S)(OCC)OP(=S)(OCC)OCC,0.985,0.968,0.979,0.928,1.04,1.23,1.04,0.98,1.02,0.984,0.984,0.976
c1ccc2c(c1)ccc1c3ccccc3sc21,0.965,0.988,1,0.942,1.01,0.974,1.03,0.984,1.1,1,0.964,1.05
CCOP(=O)(OCC)OP(=O)(OCC)OCC,0.976,0.982,1.02,1.19,1.02,0.954,0.961,0.986,0.946,0.919,0.969,1.03
COc1cnc(OC)n2nc(NS(=O)(=O)c3c(OCC(F)F)cccc3C(F)(F)F)nc12,1.01,1.01,1.02,0.954,0.96,1.08,0.965,1.01,1.01,1.01,1.01,0.959
CN(C)C(CSS(=O)(=O)[O-])CSS(=O)(=O)[O-].[Na+].[Na+],0.999,0.983,0.998,1.47,1.18,1,1.01,0.951,0.978,0.998,1.24,0.961
O=NN(CCO)CCO,1.01,0.994,1,0.977,1.01,0.976,1.01,1.13,0.861,1.04,0.971,0.986
CN(C(=O)COc1nc2ccccc2s1)c1ccccc1,1.01,1.02,0.952,1,1.1,1.13,1.02,0.934,0.948,0.998,1.08,1
CC(C)c1ccc(NC(=O)N(C)C)cc1,0.979,0.972,0.97,1.05,1.07,0.934,0.98,1.12,0.998,0.935,0.95,0.956
CCN(C(=O)n1nnn(-c2ccccc2Cl)c1=O)C1CCCCC1,0.942,0.969,0.989,0.956,1.01,1.01,0.827,0.97,0.682 (active),0.411 (active),0.938,0.971
CCCCOC(=O)[C@@H](C)Oc1ccc(Oc2ccc(C#N)cc2F)cc1,1.01,1,0.966,1.11,1.01,0.87,0.939,1,0.704 (active),0.971,0.997,0.954
CCOP(=O)(OCC)OCC,1.01,1.01,1.07,1.01,1.07,0.931,0.964,1.05,1.03,1.05,1.07,0.994
CC1(C)C(C=C(Cl)Cl)[C@@H]1C(=O)O[C@@H](C#N)c1ccc(F)c(Oc2ccccc2)c1 (stereo not given in full),0.984,0.956,1,1,0.878,0.823,0.99,1.01,1.03,0.991,0.916,1
O=[N+]([O-])/N=C1\NCCN1Cc1ccc(Cl)nc1,0.975,1.02,1,1.06,1.06,0.862,0.951,1.09,1.02,1.07,0.955,0.97
CCOc1cc(Oc2ccc(C(F)(F)F)cc2Cl)ccc1[N+](=O)[O-],0.602 (active),1.01,0.979,0.989,1.09,0.939,0.955,1.08,1.01,0.954,0.884,0.976
CCOP(=S)(OCC)SCCS(=O)CC (stereo not given),0.971,0.985,0.98,1.11,1.02,0.941,0.948,1.06,1.01,1,0.965,0.973
COC(=O)C(C)N(C(=O)c1ccco1)c1c(C)cccc1C (stereo not given),0.96,0.971,0.981,1.06,1.04,0.86,1.06,0.938,1,0.918,0.97,0.942
